Inconclusive results are not listed. A call without a number means that no potency is given here. Activity calls are given as the source filed them. The call rests on the fitted dose curve; in most records, active means well fitted curve in the direction sought with a large enough effect; inconclusive means small, poorly fitted or top-dose-only effect, or another doubt; inactive means no such curve, though single readings can be large or run the other way.
experiment: Confirmation Concentration-Response Assay for Inhibitors of Tau Fibril Formation, Total Fluorescence Counterscreen for Fluorescence Polarization; details: Alexa594-tau K18 total fluorescence counterscreen, interference, tau K18 with P301L mutation; series mostly up to 100 µM
Text: NIH Molecular Libraries Probe Production Network [MLPCN] NIH Chemical Genomics Center [NCGC] MLPCN Grant: X01 MH083262-01 Assay Provider: Carlo Ballatore, University of Pennsylvania NCGC Assay Overview: The microtubule-associated protein tau is an abundant protein in the axons of neurons that stabilizes microtubules. With its ability to modulate microtubule dynamics, tau contributes directly or indirectly, to key structural and regulatory cellular functions. Particularly important is the influence tau exerts on axonal transport, which allows signaling molecules, trophic factors and other essential cellular constituents to travel along the axons. Under pathological conditions, tau becomes sequestered into insoluble aggregates called neurofibrillary tangles. This phenomenon is believed to have pathological consequences by promoting axonal transport deficits that ultimately lead to synaptic dysfunction and neuronal loss. To identify inhibitors of tau aggregation, a heparin-induced tau fibril formation assay was used that employed a recombinantly expressed fragment of tau, K18 (Q242-E372), bearing a P301L mutation (Gustke et al. 1994; Hong et al. 1998). […] Total fluorescence (555 nm excitation and 632 nm emission) was measured to identify fluorescent or absorbent compounds at this wavelength. Such compounds may be artifacts that interfere with the Alexa 594 Tau fluorescence polarization assay. Gustke, N., B. Trinczek, et al. (1994). "Domains of tau protein and interactions with microtubules." Biochemistry 33(32): 9511-22. Hong, M., V. Zhukareva, et al. (1998). "Mutation-specific functional impairments in distinct tau isoforms of hereditary FTDP-17." Science 282(5395): 1914-7. Li, W. and V. M. Lee (2006). "Characterization of two VQIXXK motifs for tau fibrillization in vitro." Biochemistry 45(51): 15692-701. von Bergen, M., S. Barghorn, et al. (2001). "Mutations of tau protein in frontotemporal dementia promote aggregation of paired helical filaments by enhancing local beta-structure." J Biol Chem 276(51): 48165-74.
For screening, 2 uL/well human K18 P301L (15 uM unlabeled and 0.24 uM Alexa 594-labeled tau final concentrations) in reagent buffer (100 mM sodium acetate pH 7) was dispensed into black solid 1536-well plates (Grenier) using a solenoid-based dispenser. Following transfer of 23 nL compound or DMSO vehicle by a pin tool, 2 uL/well heparin (20 uM final concentration) in reagent buffer was added and the plate centrifuged 15 s at 1000 RPM. Plates were incubated 6 hr at 37 C and then 1 uL/well ThT (30 uM final concentration) was added. After a 1 hr ambient incubation, the plates were read by an Envision (Perkin Elmer) to monitor Alexa 594 FP (555 nm excitation and 632 nm emission). Keywords: NIH Roadmap, MLPCN, MLI, MLSMR, NCGC, qHTS, tau, tauopathies, Alzheimer's disease, fibril, neurodegeneration, aggregation

Row | Structure (SMILES) | Potency
1 | COC(=O)C1CCc2sc(NC(=O)Cc3ccccc3)c(C(=O)Nc3ccc(Cl)cc3)c21 (stereo not given) | inactive
2 | COC(=O)c1c(NC(=O)C(C)(C)C)sc2c1C(C(=O)OC)CC2 (stereo not given) | inactive
3 | Nc1scc2c(C(=O)N3CCOCC3)nn(-c3ccccc3)c(=O)c12 | inactive
4 | COC(=O)c1c(NC(=O)CCCOc2ccc(C)cc2)sc2c1C(C(=O)OC)CC2 (stereo not given) | inactive
5 | COC(=O)c1c(NC(=O)CCCOc2cccc(C)c2)sc2c1C(C(=O)OC)CC2 (stereo not given) | inactive
6 | O=C(Cc1ccccc1)Nc1sc2c(c1C(=O)Nc1ccc(Br)cc1)CCCC2 | inactive
7 | Nc1nc2cc(S(=O)(=O)NC3=NCCCCC3)ccc2s1 | inactive
8 | COc1ccc(NC(=O)Cn2cc(S(=O)(=O)N3CCN(c4ccccc4F)CC3)c3ccccc3c2=O)cc1Cl | inactive
9 | N#Cc1cccc(NC(=O)c2ccc3c(c2)N(Cc2cccc(Cl)c2)C(=O)c2ccccc2S3(=O)=O)c1 | inactive
10 | COC(=O)C1CCc2sc(N)c(C(=O)OCc3ccccc3)c21 (stereo not given) | inactive
11 | COc1ccc(NC(=O)c2c(NC(=O)Cc3ccccc3)sc3c2CCCC3)cc1 | inactive
12 | CCOC(=O)c1ccc(S(=O)(=O)Nc2nc3cc(S(=O)(=O)NC4=NCCCCC4)ccc3s2)cc1 | inactive
13 | Cc1cc2c(NC(=O)Nc3ccccc3)cccc2nn1 | inactive
14 | NC(=O)c1nn(-c2ccccc2)c(=O)c2c(N)scc12 | inactive
15 | COc1ccc2c(c1)c(CC(=O)Nc1ccc(C(C)=O)cc1)c(C)n2C(=O)c1ccc(Cl)cc1 | inactive
16 | CN(C)c1ccc(N2C(=O)CSC2=S)cc1 | inactive
17 | O=C(Nc1sc2c(c1C(=O)Nc1cccc(Cl)c1)CCCC2)c1cccs1 | inactive
18 | CCOC(=O)c1nn(-c2ccc(OC)cc2)c(=O)c2c(NC(=O)Cc3ccccc3)scc12 | inactive
19 | COc1ccc(OC)c(NC(=O)c2c(NCc3cccs3)sc3c2CCCC3)c1 | inactive
20 | CCOC(=O)c1c(N)sc2c1CN(C)CC2 | inactive
21 | CCOC(=O)c1nn(-c2ccccc2)c(=O)c2c(NC(C)=O)scc12 | inactive
22 | COC(=O)CSc1nc2ccc(NC(=O)CSc3nnnn3Cc3ccccc3)cc2s1 | inactive
23 | O=C(NCCCO)Nc1ccc2nc(-c3ccco3)c(-c3ccco3)nc2c1 | 3.16 µM [quencher] (active)
24 | CCOC(=O)c1nn(-c2ccccc2)c(=O)c2c(NC(=O)c3ccccc3)scc12 | inactive
25 | CC(=O)Nc1sc(C)c2cnn(-c3ccccc3)c(=O)c12 | inactive
